Results on seven compounds are retold here after PubChem BioAssay (NCI).

Compounds without any hit were thinned out: in the full panel of roughly 83,000, 20% have a hit.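 96-well plates, one dose, 48 hours. Percent growth reported; active if below 10.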 A number with no mark means an inactive call. Activity calls are given as the source filed them.

Some test systems named below: NCI-H23 lung; NCI-H226 lung; NCI-H322M lung; HOP-62 NSCLC; NCI-H460 lung; HOP-92 NSCLC; NCI-H522 lung; A549/ATCC NSCLC; 786-0 renal; COLO 205 colon; DU-145 prostate; K-562 leukemia; MALME-3M melanoma; MDA-MB-231 breast; SF-268 CNS; SF-295 CNS; SF-539 CNS; UACC-257 melanoma; M14 melanoma.
What all share (test): NCI-60 one-dose screen, 48 h (100 = growth as untreated, 0 = no growth, -100 = all killed)
What all share (details): 10 µM unless noted

Regarding `COC(=O)Nc1nc2ccc(C(=O)c3cccc(I)c3)cc2[nH]1`, the growth in the test with NCI-H23 lung is 22.1%; with NCI-H226 lung, 51.4%; in the test on NCI-H322M lung, 39.4%; in the test on HOP-62 NSCLC, 37%; in the test on NCI-H460 lung, 4.52% (active); with HOP-92 NSCLC, 51.5%. Further, the growth was -29.2% (active) in the test on NCI-H522 lung; 15.3% with A549/ATCC NSCLC; 27.2% in the test with 786-0 renal; -29.7% (active) in the test with COLO 205 colon; 5.95% (active) with DU-145 prostate; 6.18% (active) in the test with K-562 leukemia. Further, the growth was 31.3% with MALME-3M melanoma; -3.99% (active) with MDA-MB-231 breast; 22.4% in the test on SF-268 CNS; 12% in the test with SF-295 CNS; -25.8% (active) with SF-539 CNS; 61.4% in the test with UACC-257 melanoma. For the same compound, the growth in the test on M14 melanoma was 1.39% (active).
`O=C1NC(=O)C(=Cc2cn(Cc3ccccn3)c3ccccc23)C(=O)N1`: the growth with NCI-H23 lung is 103%; with NCI-H226 lung, 79.7%; in the test with NCI-H322M lung, 105%; with HOP-62 NSCLC, 92.7%; in the test with NCI-H460 lung, 11.9%; in the test with HOP-92 NSCLC it was 95.8%. In addition, the growth was 92.6% in the test on NCI-H522 lung; 76.3% with A549/ATCC NSCLC; 100% in the test on 786-0 renal; 54.4% in the test on COLO 205 colon; 110% in the test with DU-145 prostate; 76.4% with K-562 leukemia. Also, the growth in the test on MALME-3M melanoma was 101%; in the test with MDA-MB-231 breast, 108%; with SF-268 CNS, 93.7%; in the test with SF-295 CNS, 79.5%; with SF-539 CNS, 94.5%; in the test on UACC-257 melanoma it was 103%. For the same compound, the growth with M14 melanoma was 99.7%.
On to `COc1cc2ncnc(Nc3ccc(C(=O)/C=C/c4ccc(C(F)(F)F)cc4F)cc3)c2cc1OC`, for which the growth with NCI-H23 lung was 99.5%; in the test with NCI-H226 lung, 92.7%; in the test with NCI-H322M lung it was 99.7%; with HOP-62 NSCLC it was 144%; in the test on NCI-H460 lung it was 108%; with HOP-92 NSCLC, 113%. Also, the growth is 98.3% in the test on NCI-H522 lung; 95.2% in the test on A549/ATCC NSCLC; 85.6% in the test on 786-0 renal; 160% in the test with COLO 205 colon; 107% in the test with DU-145 prostate; 58.4% with K-562 leukemia. In addition, the growth is 106% with MALME-3M melanoma; 90.7% with MDA-MB-231 breast; 96.2% in the test with SF-268 CNS; 95.8% in the test with SF-295 CNS; 93.7% in the test on SF-539 CNS; 111% with UACC-257 melanoma. Further, the growth in the test with M14 melanoma was 97.9%.
For `COc1ccc(C(O)c2cc3c(N)c(C(=O)Nc4ccccc4)sc3nc2C)cc1` (stereo not drawn), the growth in the test with NCI-H23 lung is 29.7%; with NCI-H226 lung, 51.1%; in the test on NCI-H322M lung it was 35.4%; with HOP-62 NSCLC it was 18.8%; in the test with NCI-H460 lung it was 3.3% (active); in the test with HOP-92 NSCLC, 30.3%. Moreover, the growth is -55.9% (active) in the test with NCI-H522 lung; 13.4% with A549/ATCC NSCLC; 29.3% in the test on 786-0 renal; -58.9% (active) in the test on COLO 205 colon; 2.39% (active) in the test with DU-145 prostate; 3.59% (active) with K-562 leukemia. Besides, the growth with MALME-3M melanoma is 48.5%; in the test with MDA-MB-231 breast, -11.2% (active); in the test on SF-268 CNS, 28.3%; in the test on SF-295 CNS it was -13.3% (active); in the test on SF-539 CNS it was -25.8% (active); in the test on UACC-257 melanoma it was 49.4%. In the test with M14 melanoma, the growth is 14.3%.
On to `COc1ccc(C(=O)/C=C/c2cn(Cc3ccc(Cl)cc3)c3ccccc23)cc1`, for which the growth in the test with NCI-H23 lung was 87.5%; in the test on NCI-H226 lung, 55.1%; with NCI-H322M lung it was 79.5%; in the test on HOP-62 NSCLC, 58.9%; in the test on NCI-H460 lung it was 11.8%; with HOP-92 NSCLC, 77.3%. Further, the growth in the test on NCI-H522 lung is 26.5%; in the test on A549/ATCC NSCLC, 57.2%; in the test with 786-0 renal, 26.9%; in the test with COLO 205 colon it was 62.9%; in the test on DU-145 prostate, 87.4%; with K-562 leukemia it was 15.5%. Further, the growth is 59.9% in the test with MALME-3M melanoma; 64.5% in the test on MDA-MB-231 breast; 72.4% in the test on SF-268 CNS; 60.2% in the test with SF-295 CNS; 55.8% in the test on SF-539 CNS; 81.8% in the test with UACC-257 melanoma. The growth in the test with M14 melanoma is -60.1% (active).
Regarding `O=C(/C=C\c1ccc(OCCCCCC[P+](c2ccccc2)(c2ccccc2)c2ccccc2)cc1)c1ccc2c(c1)OCCO2`, the growth in the test with NCI-H23 lung is 3.95% (active); in the test with NCI-H226 lung, -0.25% (active); in the test with NCI-H322M lung, 22.3%; with HOP-62 NSCLC, -21.8% (active); in the test on NCI-H460 lung, -12.4% (active); in the test with HOP-92 NSCLC, -29.2% (active). Moreover, the growth is -6.94% (active) in the test on NCI-H522 lung; 12.1% in the test on A549/ATCC NSCLC; 5.76% (active) in the test with 786-0 renal; -58.6% (active) in the test on COLO 205 colon; 6.93% (active) in the test on DU-145 prostate; 2.43% (active) in the test with K-562 leukemia. Further, the growth is -15.3% (active) in the test on MALME-3M melanoma; 2.28% (active) in the test with MDA-MB-231 breast; -4.06% (active) in the test on SF-268 CNS; -17.4% (active) in the test with SF-295 CNS; 3.93% (active) with SF-539 CNS; -5.23% (active) in the test with UACC-257 melanoma. Further, the growth in the test with M14 melanoma was -3.09% (active).
Turning to `Cn1c(COC(=O)NCCn2ccnc2)nc2c(N3CCOCC3)nc(-c3ccccc3)nc21`, the growth was -74.8% (active) in the test on NCI-H23 lung; -53.8% (active) in the test with NCI-H226 lung; 33.4% in the test with NCI-H322M lung; -40.4% (active) in the test on HOP-62 NSCLC; -72.1% (active) in the test on NCI-H460 lung; -75.2% (active) in the test with HOP-92 NSCLC. The growth in the test with NCI-H522 lung was -54.7% (active); in the test on A549/ATCC NSCLC, -36.2% (active); with 786-0 renal it was -89.7% (active); with COLO 205 colon, -57.3% (active); with DU-145 prostate, -89.9% (active); in the test with K-562 leukemia it was 4.31% (active). For the same compound, the growth in the test on MALME-3M melanoma is -93.9% (active); in the test with MDA-MB-231 breast, -90.6% (active); in the test on SF-268 CNS, -61.6% (active); with SF-295 CNS, 18%; in the test with SF-539 CNS, -99.6% (active); in the test on UACC-257 melanoma, -56.7% (active). Moreover, the growth in the test with M14 melanoma was -72.5% (active).
